Unmarked numbers belong to inactive results. For some of these results: Measured potencies and affinities stand elsewhere. Calls of active or inactive are those of the source. Unless noted, the rule behind the calls is not given here.
Experiments:
[1] = antimalarial activity against Dd2 strain (AID 2302;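 active = growth inhibition above 50% at the single 2 µM test dose, taken to imply half-maximal potency below 2 µM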;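 note: 0% = DMSO untreated growth and 100% = chloroquine plus artemisinin killed control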); conditions: P. falciparum Dd2 in RBCs, LDH growth readout, 72 h; at 2 µM; active compounds read high
[2] = human hepatoma cell viability loss – ATP luminescence, cytotoxicity control for P. falciparum antimalarial project, primary screen (AID 2303;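 active = inhibition above 50%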;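 note: 0% = DMSO wells and 100% = digitonin-killed cells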); conditions: HepG2 viability, 24-48 h, at 10 µM, active compounds read high
[3] = biological target: L-lactate dehydrogenase (Plasmodium falciparum (isolate CDC / Honduras)) (UniProt Q27743); assay: PfLDH activity inhibition – cell lysate, 3D7 strain, counter-screen for P. falciparum growth inhibition project (AID 2304);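 note: 0% = vehicle and 100% = reference inhibitor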; conditions: P. falciparum 3D7 crude extract, LDH APAD/NBT absorbance; at 2 µM; active compounds read high
Chain of L-lactate dehydrogenase (Plasmodium falciparum (isolate CDC / Honduras)) (Q27743 whole entry, looked up): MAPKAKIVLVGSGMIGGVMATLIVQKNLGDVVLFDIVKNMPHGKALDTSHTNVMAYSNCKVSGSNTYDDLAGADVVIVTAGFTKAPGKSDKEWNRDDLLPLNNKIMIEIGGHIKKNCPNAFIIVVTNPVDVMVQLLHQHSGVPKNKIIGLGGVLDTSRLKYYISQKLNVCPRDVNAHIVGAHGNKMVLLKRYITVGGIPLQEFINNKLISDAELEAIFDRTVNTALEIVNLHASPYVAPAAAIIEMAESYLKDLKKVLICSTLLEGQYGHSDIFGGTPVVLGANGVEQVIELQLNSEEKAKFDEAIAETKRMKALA

[4] = inhibition of 3D7 malaria parasite growth – strain 3D7 (AID 2306);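 note: 0% = DMSO wells and 100% = chloroquine plus artemisinin control wells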; conditions: P. falciparum 3D7 erythrocytic growth, LDH absorbance, 72 h; at 2 µM; active compounds read high
[5] = biological target: Calcium-dependent protein kinase 1 (Plasmodium falciparum (isolate 3D7)) (UniProt P62344); assay: PfCDPK1 kinase inhibitors, biochemical, TCAMS library (AID 1159585; cut-off not given, nearly all actives have IC50 up to about 0.98 µM;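 note: inhibitors leave more ATP so luminescence rises with inhibition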); conditions: recombinant PfCDPK1, Kinase-Glo ATP depletion luminescence
Chain of Calcium-dependent protein kinase 1 (Plasmodium falciparum (isolate 3D7)) (P62344 whole entry, looked up): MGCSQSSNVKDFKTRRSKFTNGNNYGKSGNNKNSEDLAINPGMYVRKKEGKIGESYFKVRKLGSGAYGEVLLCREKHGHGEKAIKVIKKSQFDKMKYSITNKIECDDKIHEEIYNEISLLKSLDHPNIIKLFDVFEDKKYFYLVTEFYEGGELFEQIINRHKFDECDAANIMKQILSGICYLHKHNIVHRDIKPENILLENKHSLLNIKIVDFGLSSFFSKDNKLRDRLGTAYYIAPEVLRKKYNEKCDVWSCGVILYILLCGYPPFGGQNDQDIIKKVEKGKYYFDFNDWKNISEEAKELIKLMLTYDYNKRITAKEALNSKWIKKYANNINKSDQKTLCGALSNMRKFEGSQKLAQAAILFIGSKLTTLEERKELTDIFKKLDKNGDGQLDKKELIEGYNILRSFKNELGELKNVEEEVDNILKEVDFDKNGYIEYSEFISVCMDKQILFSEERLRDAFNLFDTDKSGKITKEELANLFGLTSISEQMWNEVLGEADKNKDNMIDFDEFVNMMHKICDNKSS

[6] = biological target: Plasmodium falciparum protein kinase 6 (PK6, PF3D7_1337100) (UniProt Q8IDW1); assay: PfPK6 kinase inhibitors, biochemical, TCAMS library (AID 1159586); conditions: recombinant PfPK6, Kinase-Glo ATP depletion luminescence
Chain of Plasmodium falciparum protein kinase 6 (PK6, PF3D7_1337100) (Q8IDW1 1-305): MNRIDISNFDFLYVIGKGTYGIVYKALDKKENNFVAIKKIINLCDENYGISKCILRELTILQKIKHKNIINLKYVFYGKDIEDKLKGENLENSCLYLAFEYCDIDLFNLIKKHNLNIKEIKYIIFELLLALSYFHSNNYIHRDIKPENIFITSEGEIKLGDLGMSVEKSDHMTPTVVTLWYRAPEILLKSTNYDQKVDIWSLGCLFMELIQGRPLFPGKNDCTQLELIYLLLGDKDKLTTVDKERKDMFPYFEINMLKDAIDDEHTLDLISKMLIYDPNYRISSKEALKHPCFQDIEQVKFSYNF

[7] = biological target: Protein kinase 7 (PK7), Plasmodium falciparum 3D7 (PF3D7_0213400) (UniProt Q7YTF7); assay: inhibition of Plasmodium PK7 catalytic activity – biochemical, TCAMS antimalarial set, Kinase-Glo luminescence (AID 1159587); conditions: recombinant PfPK7, Kinase-Glo ATP depletion luminescence
Chain of Protein kinase 7 (PK7), Plasmodium falciparum 3D7 (PF3D7_0213400) (Q7YTF7 1-343): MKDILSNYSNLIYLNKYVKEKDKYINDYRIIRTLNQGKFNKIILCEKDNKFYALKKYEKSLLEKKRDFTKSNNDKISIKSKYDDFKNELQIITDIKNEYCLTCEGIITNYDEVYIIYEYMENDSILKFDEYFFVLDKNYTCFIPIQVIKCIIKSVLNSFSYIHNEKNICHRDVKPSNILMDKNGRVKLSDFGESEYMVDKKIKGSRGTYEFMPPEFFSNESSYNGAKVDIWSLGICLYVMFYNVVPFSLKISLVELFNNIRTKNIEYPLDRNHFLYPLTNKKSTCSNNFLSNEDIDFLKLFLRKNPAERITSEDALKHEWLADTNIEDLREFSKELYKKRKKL

[8] = biological target: Calcium-dependent protein kinase 4 (Plasmodium falciparum (isolate 3D7)) (UniProt Q8IBS5); assay: PfCDPK4 kinase inhibitors, biochemical, TCAMS library (AID 1159588; cut-off not given, nearly all actives have IC50 up to about 0.91 µM); conditions: recombinant PfCDPK4, Kinase-Glo ATP depletion luminescence
Chain of Calcium-dependent protein kinase 4 (Plasmodium falciparum (isolate 3D7)) (Q8IBS5 whole entry, looked up): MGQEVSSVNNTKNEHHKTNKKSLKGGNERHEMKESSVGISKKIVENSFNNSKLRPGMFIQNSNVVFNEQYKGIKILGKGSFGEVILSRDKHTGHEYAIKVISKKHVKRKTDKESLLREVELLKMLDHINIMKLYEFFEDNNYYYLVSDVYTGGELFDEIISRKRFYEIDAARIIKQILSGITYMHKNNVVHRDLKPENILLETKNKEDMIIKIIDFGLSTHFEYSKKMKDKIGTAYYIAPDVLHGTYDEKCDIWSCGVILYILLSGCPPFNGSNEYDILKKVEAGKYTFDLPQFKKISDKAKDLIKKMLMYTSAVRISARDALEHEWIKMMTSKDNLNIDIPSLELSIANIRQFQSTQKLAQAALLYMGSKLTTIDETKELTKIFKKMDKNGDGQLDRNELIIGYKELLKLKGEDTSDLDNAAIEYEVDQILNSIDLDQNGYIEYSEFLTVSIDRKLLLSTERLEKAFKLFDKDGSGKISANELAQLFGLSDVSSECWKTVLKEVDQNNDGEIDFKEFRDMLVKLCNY

| Structure (SMILES) | growth inhibition [1] | inhibition [2] | inhibition [3] [%] | growth inhibition [4] | outcome [5] | outcome [6] | outcome [7] | outcome [8] |
| --- | --- | --- | --- | --- | --- | --- | --- | --- |
| Fc1ccc(C=NNc2ccnc3ccccc23)cc1 | 101% (active) | 21% | 4 | 101% (active) | inactive | inactive | inactive | inactive |
| COc1cc2nc(C)nc(Nc3ccc4c(ccn4Cc4ccccc4)c3)c2cc1OC | 99% (active) | 2% | -7 | 101% (active) | inactive | inactive | inactive | inactive |
| CN1CCN(CC(=O)Nc2ccc(-c3cccc(-c4nc5ccc(F)cc5[nH]4)c3)cc2)CC1 | 100% (active) | 18% | 3 | 100% (active) | inactive | inactive | inactive | inactive |
| O=C(N[C@@H](CC1CCCCC1)C(=O)NC1CC1)c1ccc(O)c(-c2cccc(C(F)(F)F)c2)c1 | 47% | -5% | -4 | 99% (active) | inactive | inactive | inactive | inactive |
| O=[N+]([O-])c1nc(Br)n(Cc2ccc(Cl)cc2)n1 | 95% (active) | -3% | -1 | 96% (active) | inactive | inactive | inactive | inactive |
| COc1ccc2ncn(-c3ccc(C(N)=O)c(OCc4ccccc4C(F)(F)F)c3)c2c1 | 100% (active) | 18% | 3 | 98% (active) | inactive | inactive | inactive | inactive |
| O=C(Nc1ccc(Cl)c(C(F)(F)F)c1)c1ccc(Cl)c([N+](=O)[O-])c1 | 18% | 20% | -2 | 87% (active) | inactive | inactive | inactive | inactive |
| CCC(C)NC(=O)CN1CN(c2ccccc2)C2(CCN(C(=O)c3ccc4ccccc4c3)CC2)C1=O (stereo not given) | 78% (active) | -6% | -2 | 95% (active) | inactive | inactive | inactive | inactive |
| COc1ccc(C(=O)Nc2ccc3nc(N4CCCCC4)cc(C)c3c2)cc1[N+](=O)[O-] | 7% | 17% | -9 | 96% (active) | inactive | inactive | inactive | inactive |
| O=C(Cc1ccc(NC(=O)c2ccc(O)c(-c3ccc(Cl)c(Cl)c3)c2)cc1)NCc1cccc(C(F)(F)F)c1 | 28% | -7% | 0 | 95% (active) | inactive | inactive | inactive | inactive |
| COc1cc2c(cc1C(F)(F)F)N(C(=O)Nc1cccc(-c3ccc(CN(C)C)cc3)c1)CC2 | 93% (active) | 95% (active) | 1 | 101% (active) | inactive | inactive | inactive | inactive |
| Nc1ncc(-c2cccc(CCN3CCOCC3)c2)cc1-c1nc2ccc(Br)cc2[nH]1 | 98% (active) | 60% (active) | 4 | 101% (active) | inactive | inactive | inactive | inactive |
| CCNc1cc(C(=O)N[C@@H](Cc2ccccc2)[C@H](O)CNC(C)Cc2cccc(Cl)c2)cc(N2CCCCS2(=O)=O)c1 (stereo not given in full) | 77% (active) | -6% | 1 | 98% (active) | inactive | inactive | inactive | inactive |
| COc1cc(C(F)(F)F)nc2c(CNCCCNc3cc(=O)c4ccccc4[nH]3)scc12 | 16% | -7% | -2 | 92% (active) | inactive | inactive | inactive | inactive |
| CCN1CCN(c2cc(C)c3cc(NC(=O)c4ccc([N+](=O)[O-])c(C)c4)ccc3n2)CC1 | 39% | 8% | -2 | 92% (active) | inactive | inactive | inactive | inactive |
| COCCNCC(O)Cn1c2ccc(Cl)cc2c2cc(Cl)ccc21 (stereo not given) | 74% (active) | 15% | 0 | 95% (active) | inactive | inactive | inactive | inactive |
| O=C(Nc1ccc(OC2CCN(Cc3ccco3)C2)c(Cl)c1)c1ccc2ncccc2c1 (stereo not given) | 42% | 1% | -6 | 92% (active) | inactive | inactive | inactive | inactive |
| Cc1cccc2[nH]c(-c3ccc(-c4ccc(C(=O)NCCN5CCCC5)cc4)s3)nc12 | 13% | 20% | 3 | 100% (active) | inactive | inactive | inactive | inactive |
| COc1ccc(CN2CCCN(Cc3ccc(C(=O)Nc4ccc(Cl)cc4)cc3)CC2)cc1 | 3% | 46% | 0 | 91% (active) | inactive | inactive | inactive | inactive |
| COc1ccc(C=NNc2nc3ccccc3[nH]2)cc1O | 13% | 15% | 0 | 95% (active) | inactive | inactive | inactive | inactive |
